Shown are actives, neighbours in structure and some others; about 2.4% of the full set was active somewhere.
CHO-K1 Ca ag: M1 agonist counterscreen hit in parental CHO-K1 cells | Fluo-8 calcium fluorescence; scaled to maximal ATP response, vehicle zero | activation, % at 3 µM | actives 0.48% (n = 360,000); in the data active means activation above about 15%;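 further: untransfected CHO-K1 host cells lacking M1 receptor as counterscreen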
CHRM1 PAM: positive allosteric modulators of human M1 muscarinic receptor; P11229; CHO-K1 hM1, Fluo-8 calcium fluorescence, ACh EC20; 0% = ACh EC20, 100% = maximal ACh; activation, % at 3 µM; actives 0.088% (n = 360,000); in the data active means activation above about 19%, passing the limit was not always enough
Target sequence (P11229 whole entry, looked up): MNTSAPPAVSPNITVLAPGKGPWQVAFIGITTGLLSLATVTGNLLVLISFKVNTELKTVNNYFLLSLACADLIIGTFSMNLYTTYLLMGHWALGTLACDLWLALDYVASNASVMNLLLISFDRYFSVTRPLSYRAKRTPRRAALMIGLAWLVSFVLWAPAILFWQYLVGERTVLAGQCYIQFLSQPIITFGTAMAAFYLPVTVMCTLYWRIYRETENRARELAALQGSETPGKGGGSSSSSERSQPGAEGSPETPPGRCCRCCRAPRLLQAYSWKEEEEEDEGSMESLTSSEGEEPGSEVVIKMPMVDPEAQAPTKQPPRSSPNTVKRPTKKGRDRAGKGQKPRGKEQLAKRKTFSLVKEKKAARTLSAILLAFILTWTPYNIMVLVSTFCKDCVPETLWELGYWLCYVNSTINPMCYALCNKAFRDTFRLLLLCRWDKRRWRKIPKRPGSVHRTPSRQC
CHRM1 antagonist: human CHRM1 antagonism; P11229; CHO-K1 hM1, Fluo-8 calcium fluorescence, ACh EC80 antagonist; inhibition, % at 3 µM; actives 1.3% (n = 360,000);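 active means percent inhibition above its own plate's cutoff, namely the mean of that plate's compound wells plus 3 SD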;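 further: peak over basal fluorescence ratio during 140 s after agonist addition; 0% = ACh EC80 plus DMSO and 100% = DMSO alone without agonist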
CHRM1 agonist: human M1 muscarinic receptor agonism | P11229 | actives 0.33% (n = 360,000) | CHO-K1 hM1, Fluo-8 calcium fluorescence, agonist mode; 0% DMSO, 100% acetylcholine EC100 | activation, % at 3 µM;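 active means activation above the run's mean compound activation plus 3 SD, cut at about 16% in these data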;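 further: peak over basal fluorescence ratio within a 140 s kinetic read after compound addition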
CHO-K1 Ca antag: M1 antagonist counterscreen hit in parental CHO-K1 cells. ATP-induced calcium, Fluo-8 fluorescence. AID 602250. inhibition, % at 3 µM. actives 0.6% (n = 360,000);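 active means inhibition above a per-plate cutoff, the plate's mean sample inhibition plus 3 SD, cut at about 24% in these data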;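 further: 0% = DMSO plus EC80 ATP and 100% = DMSO alone without ATP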
CHO-K1 Ca PAM: nonselective activator or artifact in parental CHO-K1 calcium assay; activation, % at 3 µM; actives 0.02% (n = 360,000); ATP EC20, Fluo-8 calcium fluorescence; 0% at ATP EC20, 100% at ATP max;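 active means activation above the run cutoff, the mean activation of all test compounds plus 3 SD, cut at about 40% in these data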;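 further: peak over basal fluorescence ratio in a 140 s read after ATP addition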
* marks the source's active call; other numbers are inactive results; ! = not confirmed by another sample.

Cc1ccc(C(=O)NCCSc2c(C)[nH]c3ccccc23)cc1[N+](=O)[O-] was read as CHO-K1 Ca ag 5, CHRM1 PAM -15, CHRM1 antagonist 14, CHRM1 agonist -4, CHO-K1 Ca antag 5 and CHO-K1 Ca PAM -3.
Screening CCOC(=O)CC1C(=O)NCCN1c1nc2ccc(C)cn2c(=O)c1/C=C1\SC(=S)N(CC(C)C)C1=O (stereo not drawn) returned CHO-K1 Ca ag 5, CHRM1 PAM -4, CHRM1 antagonist 2, CHRM1 agonist 5, CHO-K1 Ca antag -7 and CHO-K1 Ca PAM 10.
For O=C(OCC(=O)N(C1CCCCC1)C1CCCCC1)c1ccc(Cl)nc1 the results were CHO-K1 Ca ag 0, CHRM1 PAM 24*, CHRM1 antagonist -22, CHRM1 agonist 0, CHO-K1 Ca antag -10 and CHO-K1 Ca PAM 17.
Screening COc1ccccc1N1CCN(C(=O)c2ccc(CS(=O)(=O)c3ccccc3OC)o2)CC1 returned CHO-K1 Ca ag 4, CHRM1 PAM -3, CHRM1 antagonist 12, CHRM1 agonist 17*, CHO-K1 Ca antag 12 and CHO-K1 Ca PAM 5.
O=C(CSCC(=O)N1CCCCC1)Nc1nc(-c2ccc(Cl)s2)cs1 was read as CHO-K1 Ca ag 9, CHRM1 PAM -8, CHRM1 antagonist 31*, CHRM1 agonist 0, CHO-K1 Ca antag 14 and CHO-K1 Ca PAM -5.
Screening FC(F)Oc1ccc(NC(=S)NCc2ccccc2)cc1 returned CHO-K1 Ca ag 3, CHRM1 PAM -11, CHRM1 antagonist 12, CHRM1 agonist -5, CHO-K1 Ca antag 28* and CHO-K1 Ca PAM -14.
`COCCn1c(SCC(=O)N2CCCC2=O)nnc1-c1ccncc1` gave CHO-K1 Ca ag 0, CHRM1 PAM 2, CHRM1 antagonist -7, CHRM1 agonist 2, CHO-K1 Ca antag -9 and CHO-K1 Ca PAM 19.
Screening O=Cc1cc(Cl)ccc1OCCN1CCC(Cc2ccccc2)CC1 returned CHO-K1 Ca ag 3, CHRM1 PAM -25, CHRM1 antagonist 55*, CHRM1 agonist -7, CHO-K1 Ca antag -5 and CHO-K1 Ca PAM 22.
Cc1ccccc1C1(CCN2CCCCC2)CCOC(C)(C)C1 (stereo not drawn) was read as CHO-K1 Ca ag 1, CHRM1 PAM -26, CHRM1 antagonist 52*, CHRM1 agonist -13, CHO-K1 Ca antag -5 and CHO-K1 Ca PAM 21.
For CCn1c(=Nc2ccc(N3CCOCC3)cc2)ccc2ccccc21 the results were CHO-K1 Ca ag 0, CHRM1 PAM -13, CHRM1 antagonist 10, CHRM1 agonist -10, CHO-K1 Ca antag 14 and CHO-K1 Ca PAM -5.
For CC(CNC(=O)c1ccc(NC2=NC3CS(=O)(=O)CC3S2)cc1)c1ccccc1 (stereo not drawn) the results were CHO-K1 Ca ag 1, CHRM1 PAM 8, CHRM1 antagonist -14, CHRM1 agonist -2, CHO-K1 Ca antag -7 and CHO-K1 Ca PAM 18.
Screening CN(CC(=O)Nc1ccccc1Br)C(=O)CCSc1ccc(F)cc1 returned CHO-K1 Ca ag 2, CHRM1 PAM -3, CHRM1 antagonist 2, CHRM1 agonist -2, CHO-K1 Ca antag -5 and CHO-K1 Ca PAM 1.
`O=C(O)CN=CC1=C(O)CC(c2ccccc2)CC1=O` (stereo not drawn) gave CHO-K1 Ca ag 1, CHRM1 PAM 3, CHRM1 antagonist -6, CHRM1 agonist -5, CHO-K1 Ca antag -12 and CHO-K1 Ca PAM 6.
`CCOC(=O)C1=CN(Cc2cccc(F)c2)S(=O)(=O)N(CC)C1c1ccc(C(F)(F)F)cc1` (stereo not drawn) gave CHO-K1 Ca ag 1, CHRM1 PAM -10, CHRM1 antagonist 17, CHRM1 agonist -3, CHO-K1 Ca antag -11 and CHO-K1 Ca PAM 3.
`COc1ccc(S(=O)(=O)N(C)CC(=O)NCC2CCCO2)cc1OC` (stereo not drawn) gave CHO-K1 Ca ag 0, CHRM1 PAM 14, CHRM1 antagonist -15, CHRM1 agonist 0, CHO-K1 Ca antag -5 and CHO-K1 Ca PAM -8.
Screening COc1ccc(C(CNC(=O)c2cccc(S(=O)(=O)Nc3ccc(F)cc3)c2)N2CCCC2)cc1 (stereo not drawn) returned CHO-K1 Ca ag 2, CHRM1 PAM 7, CHRM1 antagonist -14, CHRM1 agonist -6, CHO-K1 Ca antag 4 and CHO-K1 Ca PAM 19.
`CCc1nc(OCC(=O)c2ccccc2)c(C#N)c2c1COC(C)(C)C2` gave CHO-K1 Ca ag 1, CHRM1 PAM -4, CHRM1 antagonist 6, CHRM1 agonist -4, CHO-K1 Ca antag 25* and CHO-K1 Ca PAM -7.
For C=CCOC(=O)C1=C(C)OC(N)=C(C#N)C1c1ccccc1F (stereo not drawn) the results were CHO-K1 Ca ag -1, CHRM1 PAM 5, CHRM1 antagonist -5, CHRM1 agonist -5, CHO-K1 Ca antag -10 and CHO-K1 Ca PAM -7.
COc1ccc(-c2cnc3c(NC(C)=O)cc(-c4cc(F)ccc4OC)cn23)cc1OC was read as CHO-K1 Ca ag 3, CHRM1 PAM 22, CHRM1 antagonist 1, CHRM1 agonist 17*, CHO-K1 Ca antag -6 and CHO-K1 Ca PAM -2.
Clc1cccc(CN2CCC3CC2c2cc(N4CCCCC4)ccc23)c1 (stereo not drawn) was read as CHO-K1 Ca ag 1, CHRM1 PAM 3, CHRM1 antagonist -8, CHRM1 agonist -5, CHO-K1 Ca antag -16 and CHO-K1 Ca PAM 12.
For CN(C)CCCN(C(=O)CCc1ccccc1)c1nc2c(F)cccc2s1 the results were CHO-K1 Ca ag 18*, CHRM1 PAM 8, CHRM1 antagonist -11, CHRM1 agonist -7, CHO-K1 Ca antag 1 and CHO-K1 Ca PAM 21.
`CC(NC(=O)COc1ccccc1)C(=O)NCc1ccc(S(N)(=O)=O)cc1` (stereo not drawn) gave CHO-K1 Ca ag 1, CHRM1 PAM 27*, CHRM1 antagonist -20, CHRM1 agonist 2, CHO-K1 Ca antag -9 and CHO-K1 Ca PAM 15.
`Cc1ccccc1C(=O)NCC(=O)N1CCN(C/C=C/c2ccccc2)CC1` gave CHO-K1 Ca ag 1, CHRM1 PAM -18, CHRM1 antagonist 33*, CHRM1 agonist 23*, CHO-K1 Ca antag -7 and CHO-K1 Ca PAM -14.
Screening Cc1ccc2oc(=O)c3cc(C(=O)NCCCN4CCN(C)CC4)sc3c2c1 returned CHO-K1 Ca ag 1, CHRM1 PAM 6, CHRM1 antagonist -4, CHRM1 agonist -4, CHO-K1 Ca antag 54* and CHO-K1 Ca PAM 10.
For COc1ccc(CCNC(=S)N2CCC(C(=O)c3ccc(F)cc3)CC2)cc1OC the results were CHO-K1 Ca ag 15*, CHRM1 PAM 0, CHRM1 antagonist 2, CHRM1 agonist -1, CHO-K1 Ca antag -4 and CHO-K1 Ca PAM 9.
For CCN(CC)C(=O)c1nc[nH]c1C(=O)N1CCC(C)CC1 the results were CHO-K1 Ca ag 1, CHRM1 PAM 2, CHRM1 antagonist -5, CHRM1 agonist 4, CHO-K1 Ca antag -12 and CHO-K1 Ca PAM -7.

Source: PubChem
